Compound activity as filed in PubChem BioAssay.
Peg3 promoter: Peg3 promoter-driven luciferase inhibitors, primary screen, cell-based, HeLa, luciferase luminescence; HeLa PEG-Prom luciferase reporter, overnight; inhibition, % at 20 µM; hit rate 1.7% among 360,000; AID 588405, 2011;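 active = inhibition of at least 50% at 20 µM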
HIF-2a inh: HIF-2a reporter inhibitors, primary screen, luminescence, 786-0 RCC cells. 786-0 RCC cells HIF-2a reporter, luciferase luminescence, overnight. inhibition, % at 18.8 µM. hit rate 0.72% among 360,000;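 active = inhibition of the luminescence signal of 40% or more relative to plate controls, in a single-dose primary screen at 18.75 µM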
KKLEB tox: cytotoxicity in KKLEB CF airway cells, primary screen, cytotoxicity control for CF NF-kB inhibitor project, cell-based, uHTS, fluorescence assay plates | KKLEB CF airway cells viability, ATPlite luminescence, overnight; stronger effect = lower value; cells stimulated with P. aeruginosa culture filtrate | activity change (cytotoxicity), % at 5 µM | hit rate 0.36% among 360,000;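 active = corrected activity change at or below -50% at 5 µM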
TWEAK-Fn14 inh: inhibitors of TWEAK-Fn14 signaling, primary screen, luciferase reporter cells, uHTS. TWEAK-stimulated Fn14 reporter cells, luciferase luminescence, 8 h. inhibition, % at 10 µM. hit rate 2% among 360,000. AID 1159606, 2016; in the data active = inhibition above about 50%
CF NFkB inh: inhibitors of PAF-induced NF-kB signaling, primary screen, cell-based, GFP fluorescence, uHTS; KKLEB NF-kB-GFP reporter, GFP fluorescence overnight; inhibition, % at 5 µM; hit rate 0.86% among 360,000; AID 588850, 2011;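 active = at least 50% inhibition at 5 µM, scaled per plate between neutral and stimulator controls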;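 note: PAF is a Pseudomonas aeruginosa culture filtrate used as stimulus; plate controls were PAF-stimulated DMSO wells for no effect and unstimulated DMSO wells for full effect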
TROY NFkB inh: inhibitors of TROY-driven NF-kB signaling, primary screen, Q293 LMP1-TROYcd cells, NF-kB luciferase, uHTS | Q293 LMP1-TROYcd NF-kB luciferase reporter, 4 h | inhibition, % at 10 µM | hit rate 0.98% among 360,000 | AID 1347056, 2019;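 active = compounds whose plate-normalised and pattern-corrected inhibition of the luciferase reporter signal at the single screening dose is 50% or more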
Active calls of the source: *; . = no result given. Most compounds without a hit are left out; they make up all but 4% or so of the library.

SMILES	Peg3 promoter	HIF-2a inh	KKLEB tox	TWEAK-Fn14 inh	CF NFkB inh	TROY NFkB inh
CCCCCC(O)CCCC(=O)O (configuration not stated)	6	11	10	-11	-13	1
CCOc1ccccc1NC(=O)CSc1nc2nc(-c3cccs3)cc(C(F)(F)F)c2c(=O)[nH]1	11	18	0	-11	15	63*
CC(C)(C)N(NC(=O)Nc1ccc(Cl)c(Cl)c1)C(=O)c1ccccc1	61*	31	-21	26	39	.
CC(C)(C)OC(=O)NCCCCCc1cn([C@@H](CO)C(=O)NCCCCCCCCCCC(=O)N2CCN(C(=O)OC(C)(C)C)CC2)nn1	93*	-64	5	103*	8	73*
Cc1ccc2nc(-c3ccc(SCC(=O)Nc4nnc(C)s4)nc3)[nH]c2c1	99*	-35	5	25	-16	-49
CC(C)c1c(C(=O)N/N=C/c2cccc(OCc3ccc(F)cc3)c2)nnn1-c1nonc1N	-16	-84	-5	49	5	53*
CCCCC[C@H](O)/C=C/[C@@H]1[C@@H](C/C=C\CCCC(=O)OC)[C@@H](O)C[C@H]1O	-8	12	2	-22	16	9
CCOc1ccc(Nc2nc3ccccc3n3cnnc23)cc1	-33	-57	7	87*	-24	-7
O=C(CCc1nc2ccccc2[nH]1)Nc1ccc2c(c1)OCCO2	12	-6	14	38	-2	16
CCOc1ccc(S(=O)(=O)Nc2ccc3c(c2)OCO3)cc1	14	4	-2	11	-12	-8
CCC(C)NCC(=O)Nc1ccc(-c2nc3cc(NC(=O)CNC(C)CC)ccc3o2)cc1 (configuration not stated)	108*	-9	4	-140	-12	-29
CN1CCCC(CC2c3ccccc3Sc3ccccc32)C1 (configuration not stated)	60*	-8	26	3	28	-1
N#C/C(=C\c1ccco1)C(=O)NCc1ccccc1	-19	18	7	10	-6	8
CC(C)Nc1nc(-c2ccncc2)nc(-c2ccccc2)c1C#N	2	14	-1	-1	-5	-4
Cc1ccc2nc(-c3ccccn3)oc2c1	-116	-89	-9	53*	-22	-13
CC(c1ccccc1)N1CC(C(=O)N2CCN(Cc3ccc(C#N)cc3)CC2)CC1=O (configuration not stated)	-3	12	3	4	3	7
O=C(CNC(=O)c1nn(Cc2ccccc2)c(=O)c2ccccc12)Nc1ccc(F)c(F)c1F	2	-8	-56*	-16	47	13
O=C(COc1ccc(Cl)cc1)Nc1cccc(-c2ccc(N3CCOCC3)nn2)c1	-163	-83	-2	30	-28	16
